Screens as filed in PubChem.
Hits are enriched below; roughly 1.4% of the tested compounds scored in any of these assays.
PKM2 act: qHTS Assay for Activators of Human Muscle isoform 2 Pyruvate Kinase; Pyruvate kinase PKM (Homo sapiens), P14618; 260,000 compounds, 0.34% hits; Potency, µM (top dose mostly 57.5 µM), for inactives: at the highest dose activation, hits mostly activators; purified PKM2, Kinase-Glo ATP luminescence, activation; response scale: 0% is enzyme alone, no compound; note: potency is the fitted concentration of half-maximal effect; nearly all actives have a fitted effect of over 55% in size
Target sequence (P14618 whole entry, looked up, canonical isoform): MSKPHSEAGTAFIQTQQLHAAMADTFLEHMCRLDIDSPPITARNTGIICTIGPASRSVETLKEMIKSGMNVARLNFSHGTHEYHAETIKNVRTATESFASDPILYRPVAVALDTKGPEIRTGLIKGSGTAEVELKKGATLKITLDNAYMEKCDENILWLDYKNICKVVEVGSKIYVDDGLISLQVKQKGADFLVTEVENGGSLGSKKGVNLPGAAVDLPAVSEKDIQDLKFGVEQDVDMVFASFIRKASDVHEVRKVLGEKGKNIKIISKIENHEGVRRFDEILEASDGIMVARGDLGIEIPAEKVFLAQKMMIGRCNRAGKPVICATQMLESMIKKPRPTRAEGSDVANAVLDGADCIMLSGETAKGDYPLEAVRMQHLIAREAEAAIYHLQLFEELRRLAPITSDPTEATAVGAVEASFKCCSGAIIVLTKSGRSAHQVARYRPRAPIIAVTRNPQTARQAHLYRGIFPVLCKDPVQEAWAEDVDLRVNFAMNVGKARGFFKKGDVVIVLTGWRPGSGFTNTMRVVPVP
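Kinase-Glo luminescence reports ATP generated from ADP (0.1 mM) and PEP (0.5 mM) by purified hPK-M2 after 1 h at room temperature, pH 7.2 imidazole buffer; intermediate enzyme activity allows detecting inhibitors and activators.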
LDHA inh: qHTS assay for inhibitors of human lactate dehydrogenase | purified LDHA, NADH/diaphorase-resazurin fluorescence; active compounds read low | L-lactate dehydrogenase A chain (Homo sapiens), P00338 | activity change, % (values are at about 110 or 230 µM) | AID 1347041, 2019 | 480,000 compounds, 0.15% hits; in the data active = activity change below about -30%; inconclusive = mostly about -25% to -30%;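 note: plate controls were DMSO wells for no effect and wells without enzyme for full effect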
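Remaining NADH was detected by diaphorase (0.133 mg/mL) converting 37 µM resazurin to fluorescent resorufin, read at 0 and 20 minutes. The preceding 5-minute room-temperature reaction used 2 nM LDHA, 0.2 mM sodium pyruvate and 0.06 mM NADH at pH 7.4.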
rTrxR1 inhibitor: qHTS Assay for Inhibitors of Mammalian Selenoprotein Thioredoxin Reductase 1 (TrxR1): qHTS. 390,000 compounds, 1% hits. Thioredoxin reductase 1, cytoplasmic (Rattus norvegicus), O89049. recombinant rTrxR1, NADPH fluorescence consumption, selenite substrate. AID 588453, 2011. Potency, µM (doses to about 114 µM), inactives show at the top dose activity change, negative = inhibition, hits mostly inhibitors; note: potency is the fitted concentration of half-maximal effect; nearly all actives have a fitted effect of over 65% in size
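Rat TrxR1 (90 nM in the dispensed reagent) was pre-reduced with 400 uM NADPH for 5 min at room temperature, then incubated with compound for 15 min. After 400 uM selenite was added, NADPH fluorescence (Ex 340/Em 450 nm) was followed for 8 min.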
GLS inhibitor: qHTS for Inhibitors of Glutaminase (GLS); Glutaminase kidney isoform, mitochondrial (Homo sapiens), O94925; GLS enzymatic activity, qHTS titration; Potency, µM (highest dose often 45.5 µM), for the others: at the top dose activity change, negative = inhibition, actives largely listed as inhibitors; 410,000 compounds, 0.21% hits; AID 624170, 2012; note: potency is the fitted concentration of half-maximal effect
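hKGA in 45 mM KH2PO4 pH 8.2, 0.02% Tween-20 with pin-transferred compounds; 1 mM L-glutamine (stock) plus glutamate oxidase/HRP/Amplex Red coupling added. Fluorescence read initially and after 30 min at RT.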
IDH1 R132H inh: qHTS for Inhibitors of mutant isocitrate dehydrogenase 1 (IDH1): qHTS; Isocitrate dehydrogenase [NADP] cytoplasmic (Homo sapiens), O75874; IDH1-R132H enzyme, NADPH consumption, diaphorase/resazurin fluorescence; Potency, µM (top dose mostly 76.6 µM), inactives show top-dose activity change, negative = inhibition, hits mostly inhibitors; 390,000 compounds, 0.093% hits; AID 602179, 2012; note: potency is the fitted concentration of half-maximal effect; nearly all actives have a fitted effect of over 65% in size
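IDH1-R132H (0.5 ug/mL) preincubated 30 min with compound, then NADPH (0.016 mM) and alpha-KG (2 mM) added; 80 min at RT, pH 7.5. Remaining NADPH coupled via diaphorase/resazurin to fluorescence (540/590 nm); concentration-response curves normalized to no-enzyme control.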
TrxR1 substrate: qHTS Assay for Substrates of Mammalian Selenoprotein Thioredoxin Reductase 1 (TrxR1): qHTS. purified TrxR1 substrate turnover, NADPH consumption readout. 390,000 compounds, 0.01% hits. Potency, µM (highest dose often 114 µM), for the others: at the top dose activity change, negative = substrate turnover. AID 588456, 2011; note: potency is the fitted concentration of half-maximal effect; nearly all actives have a fitted effect of over 50% in size
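Rat TrxR1, dispensed at 90 nM, was prereduced with 400 uM NADPH (final) for 5 min at ~22 deg C, then incubated with compound 15 min before 400 uM selenite. A first-read NADPH fluorescence drop versus no-compound background flagged substrates.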
The depositor's hits bear a star; ? = inconclusive; . = no result given; ! = not confirmed by another sample; [ ] = another dose, or the depositor's remark. Unless noted, calls come from the whole dose curve; as a rule, active = well fitted curve in the direction sought with a large enough effect; inconclusive = small, poorly fitted or top-dose-only effect, or another doubt; inactive = no such curve, though single readings can be large; an effect the other way counts as inactive or inconclusive. Unless noted, % is set by controls: 0 for no effect and ±100 for the full control effect.

SMILES | PKM2 act | LDHA inh | rTrxR1 inhibitor | GLS inhibitor | IDH1 R132H inh | TrxR1 substrate
COc1ccc(NC(=S)NC(=O)c2ccc3c(c2)OCCO3)cc1 | . | -7 | 3.5µM* | 23% | 9% | -13%
CCOC(=O)COC(=O)c1cc2c(s1)-c1ccc(OC)cc1CC2 | . | -22 | . | . | . | .
O=C(O)c1cccc(Cn2c(Cl)c(/C=N/NC(=O)c3ccco3)sc2=O)c1 | . | -1 | 79µM* | 7% | 9% | -19%
Cc1ccc(CCNC(=O)c2cc3c(s2)-c2ccccc2OC3)cc1 | . | -36* | ? | 2% | 2% | 131%
CCc1ccc(CN2CCN(C(=O)c3ccco3)CC2)cc1 | . | ? | -28% | 10% | 0% | -5%
O=C(COC(=O)c1ccc([N+](=O)[O-])o1)Nc1ccc(Br)cc1F | . | 1 | 5µM* | -2% | -4% | -6%
Cc1ccc(NS(=O)(=O)c2ccc3c(c2)c(=O)n(C)c(=O)n3C)cc1F | 4.5µM* | -3 | 6% | 3% | -1% | 0%
CC(C)(C)c1csc(N/N=C/c2cccnc2)n1 | -1% | -10 | 19%[57.1 µM] | 11µM* | 19% | 4%[57.1 µM]
CCn1c(SCC(=O)c2ccc[nH]2)nnc1-c1ccccc1 | . | -5 | . | . | . | .
CNCC(O)COc1ccccc1 (stereo not given) | -3% | 2 | 71µM* | -15% | 10% | -4%
COCCN(CCOC)Cc1c(O)ccc2c1O/C(=C\c1ccc(C)o1)C2=O | . | 12 | 50µM* | 1% | -10% | ?
CCOC(=O)C1CCN(C(=O)CS(=O)Cc2nc(-c3ccc(C)cc3)oc2C)CC1 (stereo not given) | 12% | -1 | 14µM* | 3% | 7% | 1%[57.1 µM]
COc1cccc(C2c3c(oc4ccccc4c3=O)C(=O)N2CCCN2CCOCC2)c1OC (stereo not given) | . | -12 | 18% | 0% | 5% | -2%
COc1ccc(CC(=O)OCC(=O)c2ccc3c(c2)OCCCO3)cc1 | . | -30* | . | . | . | .
O=C(CN1CCN(c2ccc(O)cc2)CC1)N1CCc2ccccc21 | 13% | 28 | 17%[57.1 µM] | 8.9µM* | -2% | 2%[57.1 µM]
CSc1nc2ccc(NS(=O)(=O)c3c(Cl)cccc3Cl)cc2s1 | ? | 17 | ? | 17% | 0% | -17%
CN(C)C1(CNC(=O)C2CCN(C(=O)c3ccc(F)cc3)CC2)CCCCC1 | . | 1 | . | . | . | .
Cc1cc(-c2ccc(N=Nc3ccc4c(S(=O)(=O)O)cc(S(=O)(=O)O)c(N)c4c3O)c(C)c2)ccc1N=Nc1ccc2c(S(=O)(=O)O)cc(S(=O)(=O)O)c(N)c2c1O | . | . | . | 14µM*! | . | .
CCn1c(SCC(=O)Nc2ccc3c(c2)OCCO3)nnc1-c1ccco1 | 1% | 0 | -11% | -2% | 12% | 8%
COC/C=C/C1=CC2=CC(=O)C(C)(OC(=O)C3CCCC3)C(=O)C2=CO1 (stereo not given) | -2% | 10 | 13µM* | ? | -3% | 10%[57.1 µM]
Cc1ccc(NC(=O)NCc2cccn2C)cc1C | . | -4 | -3% | 7.1µM* | -6% | -10%
CCOC(=O)c1ccc(NC2SC(=O)N(Cc3cccc(C(=O)O)c3)C2=O)cc1 (stereo not given) | . | -11 | 79µM* | 19% | -20% | -5%
O=c1c2ccsc2ncn1Cc1coc(-c2ccccc2Cl)n1 | . | 5 | . | . | . | .
Cc1ccc(-n2ncc3c(N4CCCC4)ncnc32)c(C)c1 | 25µM* | 0 | -1% | . | 5% | -3%
